Results from PubChem BioAssay (NCI).
The panel holds about 83,000 compounds, 20% with a hit somewhere; the sample as a whole holds those more often.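 How to read the values: 0–100, growth inhibition (40 = 60% inhibited); 0, no net growth; -100 to 0, cell death (-40 = 40% of starting cells died; -100 = all dead).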 Calls of active or inactive are those of the source. The calls were made as follows: active = growth percent below 10; inactive = the rest.

What was measured:
Assay in all cases: NCI-60 one-dose screen, 48 h (100 = growth as untreated, 0 = no growth, -100 = all killed)
Details in all cases: 10 µM unless noted
[1] = tested on: OVCAR-8 ovarian
[2] = tested on: OVCAR-5 ovarian
[3] = tested on: OVCAR-4 ovarian
[4] = tested on: SK-OV-3 ovarian
[5] = tested on: IGROV1 ovarian
[6] = tested on: OVCAR-3 ovarian
[7] = tested on: HS 578T breast
[8] = tested on: NCI/ADR-RES ovarian
[9] = tested on: T-47D breast
[10] = tested on: BT-549 breast
[11] = tested on: MDA-MB-435 melanoma
[12] = tested on: SW-620 colon
[13] = tested on: MCF7 breast
[14] = tested on: HCT-116 colon
[15] = tested on: HCC-2998 colon
[16] = tested on: KM12 colon

Measured: growth

O=C1Nc2ccc(Cl)cc2/C1=N/c1nc(-c2ccc(Cl)cc2)cs1
active: [1] 3.67% | [4] 1.76% | [6] -13.6% | [9] -3.94% | [11] -82.3% | [13] 5.81% | [14] 3.16% | [15] 9.52% | [16] 1.73%
inactive: [2] 26.2% | [3] 34.9% | [5] 16.6% | [7] 13.7% | [8] 57.7% | [10] 17.4% | [12] 12.9%

O=C1NN(c2ccccc2)C(c2ccc3c(c2)OCO3)N2CCC[C@@H]12 (stereo not given in full)
inactive: [1] 96.8% | [2] 108% | [4] 99% | [5] 89.7% | [6] 100% | [7] 104% | [8] 97.9% | [9] 90.9% | [10] 114% | [11] 105% | [12] 105% | [13] 87.5% | [14] 94.3% | [15] 82.2% | [16] 98.8%

CC(=O)Nc1c(C(=O)Nc2ccccc2)sc2nc3c(cc12)C(OC(C)=O)CCC3 (stereo not given)
inactive: [1] 105% | [2] 108% | [3] 108% | [4] 46.6% | [5] 109% | [6] 104% | [7] 102% | [8] 88.4% | [9] 93.5% | [11] 35.3% | [12] 97.4% | [13] 97.6% | [14] 104% | [15] 68.7% | [16] 80.2%

C=CCn1c(SCC(=O)Nc2ccc(C(=O)/C=C/c3ccc(Cl)cc3)cc2)nnc1-c1cc(OC)c(OC)c(OC)c1
inactive: [1] 91.6% | [2] 116% | [3] 87.9% | [4] 109% | [5] 99.5% | [6] 91.9% | [7] 87.8% | [8] 95.5% | [9] 78.9% | [10] 94% | [11] 93.2% | [12] 98.2% | [13] 41% | [15] 106% | [16] 93.3%
active: [14] 6.42%

CC(C)(C)c1ccc(O)c(Cc2cc(C(C)(C)C)ccc2O)c1
inactive: [2] 120% | [3] 95.6% | [4] 102% | [5] 101% | [6] 103% | [7] 93.3% | [8] 100% | [9] 78.6% | [10] 113% | [11] 107% | [12] 105% | [13] 72.5% | [14] 88.6% | [16] 100%

C/C(=N/Nc1nc2ccccc2n1C)c1ccccn1
inactive: [2] 35.3% | [3] 20.8% | [5] 18% | [6] 10.3% | [10] 13.5% | [11] 32.5% | [12] 23.6% | [15] 39.3% | [16] 19.7%
active: [1] 0.773% | [4] -0.894% | [9] 8.05% | [13] 3.47% | [14] 2.75%

COc1ccc(-n2cc(COc3ccc4c5ccnc(C)c5n(CC(C)C)c4c3)nn2)cc1
inactive: [1] 37.6% | [2] 91.3% | [3] 65.9% | [4] 56.7% | [5] 79% | [6] 66.2% | [7] 49.7% | [8] 53.9% | [9] 39.2% | [10] 66% | [11] 87.3% | [12] 78.9% | [13] 54.3% | [14] 50.5% | [15] 85.1% | [16] 80.2%

C=C1C(=O)O[C@H]2[C@H]1CC/C(COC(=O)n1ccnc1)=C\CC[C@@]1(C)O[C@@H]21
inactive: [2] 117% | [3] 103% | [4] 102% | [5] 77.7% | [6] 57% | [7] 99.2% | [9] 78.2% | [10] 94.8% | [11] 99.6% | [12] 71.2% | [13] 76.8% | [14] 81.6% | [15] 104% | [16] 105%

CC(/C=C/c1ccccc1)=N/NC(=O)c1ccncc1
inactive: [1] 101% | [2] 114% | [3] 105% | [4] 105% | [5] 103% | [6] 109% | [7] 99.6% | [8] 107% | [9] 99% | [11] 106% | [12] 98.7% | [13] 93.6% | [14] 92.7% | [15] 107% | [16] 105%
